In the supplement of paper PMC10646978 one finds IRF reporter data, which are given here for 40 molecules.

SMILES strings stand for the structures. ± gives the standard deviation.

The first assay deals with RAW-Dual (murine macrophage reporter line). The assay can be described thus: IRF reporter (Lucia luciferase) activity fold change vs agonist alone; higher = enhanced IRF activity. The following applies: modulator concentration 10 µM; agonist: LPS 0.1 ug/mL. The method, boiled down:
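Compound reached 10 μM final in each well by pin transfer, onto RAW-Dual murine macrophage reporter cells seeded at 50 000 per well in 384-well plates. After 1 hour at 37 °C, the cells were stimulated overnight with a PRR agonist. SEAP in the supernatant was read with QUANTI-Blue at 620 nm absorbance for NF-κB, and Lucia luciferase was read with QUANTI-Luc luminescence for IRF. Each signal was turned into fold change against the mean agonist-only control on the same plate, and two replicate plates were averaged with propagated errors.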
Turning to `O=S1(=O)Nc2c(ccc3cccnc23)-c2ccccc21`, the IRF reporter worked out at 0.755 ± 0.23.
For `O=C(NCCCCNC(=O)c1cncc(Br)c1)c1cncc(Br)c1`, the IRF reporter turned out to be 1.37 ± 0.093.
Turning to `Nc1ncnc2c1nc(S)n2C1OC(CO)C(O)C1O` (stereo not given), the IRF reporter came out at 1.15 ± 0.067.
For the molecule `Cn1nc(CNC(=O)c2cccc3ccccc23)cc1C1CC1`, the IRF reporter came to 1.06 ± 0.059.
On to `CC1(C)[C@H](C(=O)O)N2C(=O)C[C@H]2S1(=O)=O`, for which the IRF reporter was determined as 0.931 ± 0.038.
Take `O=C(Cn1cnc(-c2ccc(Cl)cc2)cc1=O)N1CCOCC1`: the IRF reporter was determined as 1.09 ± 0.17.
Still for that read-out and setting: next, `Cl.N=C1CCCN1Cc1[nH]c(=O)[nH]c(=O)c1Cl`: 0.796 ± 0.23.
Still for that read-out and setting: next, `Cl.N=c1ccn2c(n1)OC1C(O)C(CO)OC12` (stereo not given): 1.15 ± 0.18; `COC1(c2ccc(Cl)cc2)OC(=O)c2ccccc21` (stereo not given): 1.06 ± 0.073; `O=c1oc2c3c4c(cc2cc1-c1nnc(-c2ccccc2)o1)CCCN4CCC3`: 1.41 ± 0.17.
Still for that read-out and setting: next, `c1ccc(-c2cc3c4cccn4ccn3c2)cc1`: 1.29 ± 0.21; `CC1(C)CCC2(C(=O)O)CCC3(C)C(=CCC4C5(C)CCC(O)C(C)(C)C5CCC43C)C2C1` (stereo not given): 1.3 ± 0.18; `COc1ccc(C(O)CN2CCN(c3cccc(C)c3C)CC2)cc1OC` (stereo not given): 0.873 ± 0.16.
Regarding `N#CC[C@H](C1CCCC1)n1cc(-c2ncnc3[nH]ccc23)cn1`, the IRF reporter is 0.719 ± 0.063.
In the case of `CN(C)C(CNC(=O)NCc1ccc(Cl)cc1)c1ccc2c(c1)CCO2` (stereo not given), the IRF reporter was 1.2 ± 0.23.
Same read-out and setting: next, `Oc1ccc(C=NCc2ccccc2)cc1`: 0.999 ± 0.05; `COc1ccc(NC(=O)CCn2nc(C)nc2C)cc1`: 1.09 ± 0.068; `Nc1ncnc2c1ncn2[C@@H]1O[C@H](CO)[C@@H](O)[C@H]1O`: 0.879 ± 0.03.
Regarding `CC1(C)CC(=O)c2c(nc3ccc(Br)cc3c2N)C1.Cl`, the IRF reporter stood at 1.07 ± 0.12.
As to `Cc1ccc(C(=O)NC(Oc2ccc3ccccc3c2)C(Br)(Br)Br)cc1` (stereo not given), the IRF reporter amounted to 1.51 ± 0.12.
Turning to `Cc1cc(CCNC(=O)c2cc3ccccc3s2)nn1C`, the IRF reporter came to 1.03 ± 0.06.
Same read-out and setting: next, `Cc1c(C(=O)Nc2ccc(N3C[C@@H](C)O[C@@H](C)C3)nc2)cccc1-c1ccc(OC(F)(F)F)cc1`: 1.13 ± 0.13.
For the molecule `COCCCN1C(=O)C(=Cc2ccc(-c3ccc(Cl)cc3Cl)o2)SC1=S`, the IRF reporter was determined as 1.01 ± 0.099.
For the molecule `CC(C)CN(CC(O)C(Cc1ccccc1)NC(=O)OC1COC2OCCC12)S(=O)(=O)c1ccc(N)cc1` (stereo not given) [Prestw-1802], the IRF reporter was determined as 0.827 ± 0.22.
Regarding `CCn1c2ccccc2c2cc(CNCCc3ccccc3)ccc21`, the IRF reporter turned out to be 0.605 ± 0.043.
In the case of `O=C(OC1Cc2c(O)cc(O)cc2OC1c1cc(O)c(O)c(O)c1)c1cc(O)c(O)c(O)c1` (stereo not given), the IRF reporter was found to be 1.13 ± 0.22.
Consider `CCc1sc2sncc2c1Br`, for which the IRF reporter was found to be 0.713 ± 0.14.
On the same count and under the same terms, next, `COc1cccc(N2CCN(C3CCN(CC4CCOCC4)CC3)CC2)c1`: 1.26 ± 0.23.
Regarding `CN1CCN(CCCN2c3ccccc3Sc3ccc(Cl)cc32)CC1.O=C(O)/C=C\C(=O)O.O=C(O)/C=C\C(=O)O`, the IRF reporter was found to be 0.479 ± 0.12.
In the case of `Cc1ccc(OCC(=O)N2CCN(c3ccc(-n4cncn4)nn3)CC2)c(C(C)(C)C)c1`, the IRF reporter worked out at 0.948 ± 0.099.
`Cc1ccc(S(=O)(=O)n2c(C)nc3ccccc32)cc1`: the IRF reporter is 1.2 ± 0.13.
Same read-out and setting: next, `CCCCNCCCCOc1ccc(C)cc1C(C)(C)C`: 0.201 ± 0.056; `CCN(CC)CCOC(=O)c1ccc(N)cc1Cl.Cl`: 1.01 ± 0.089; `CC(=O)C(C(=O)Nc1ccc(F)cc1)C(c1ccc(Cl)cc1Cl)C(C#N)C#N` (stereo not given): 1.1 ± 0.075.
Same read-out and setting: in the case of `O=C(CCc1ccc(O)cc1)c1c(O)cc(O)cc1O` it was 1.03 ± 0.12.
As for `Nc1nc(Cl)nc2c1ncn2[C@@H]1O[C@H](CO)[C@@H](O)[C@@H]1F`, the IRF reporter stood at 1.01 ± 0.045.
For `CCC(C)(C)C(=O)OC1CC(C)C=C2C=CC(C)C(CCC3CC(O)CC(=O)O3)C21` (stereo not given), the IRF reporter is 0.918 ± 0.087.
As to `O=C(CC1CCCCN1S(=O)(=O)c1ccccc1)NCCC1=CCCCC1` (stereo not given), the IRF reporter was found to be 1.23 ± 0.08.
The same measure, in the same setting: in the case of `C#Cc1cccc(Nc2ncnc3cc(OC)c(OCCCCCCC(=O)NO)cc23)c1` it was 0.43 ± 0.029; in that of `C=C1C(=O)O[C@@H]2[C@H]3O[C@]3(C)CC/C=C(\C)CC[C@@H]12` [Prestw-550], 0.0437 ± 0.0043.

The assay is the same for the next values; noted with them: modulator concentration 10 µM; agonist: MPLA […].
As for `O=S1(=O)Nc2c(ccc3cccnc23)-c2ccccc21`, the IRF reporter stood at 0.29 ± 0.079.
As for `O=C(NCCCCNC(=O)c1cncc(Br)c1)c1cncc(Br)c1`, the IRF reporter is 1.16 ± 0.24.
On to `Nc1ncnc2c1nc(S)n2C1OC(CO)C(O)C1O` (stereo not given), for which the IRF reporter was 1.27 ± 0.14.
On to `Cn1nc(CNC(=O)c2cccc3ccccc23)cc1C1CC1`, for which the IRF reporter is 0.962 ± 0.15.
As for `CC1(C)[C@H](C(=O)O)N2C(=O)C[C@H]2S1(=O)=O`, the IRF reporter turned out to be 0.859 ± 0.068.
With `O=C(Cn1cnc(-c2ccc(Cl)cc2)cc1=O)N1CCOCC1`, the IRF reporter worked out at 1.09 ± 0.21.
Still for that read-out and setting: in the case of `Cl.N=C1CCCN1Cc1[nH]c(=O)[nH]c(=O)c1Cl` it was 0.995 ± 0.31; in that of `Cl.N=c1ccn2c(n1)OC1C(O)C(CO)OC12` (stereo not given), 0.959 ± 0.091; in that of `COC1(c2ccc(Cl)cc2)OC(=O)c2ccccc21` (stereo not given), 1.13 ± 0.16.
On the same count and under the same terms, next, `O=c1oc2c3c4c(cc2cc1-c1nnc(-c2ccccc2)o1)CCCN4CCC3`: 1.04 ± 0.069; `c1ccc(-c2cc3c4cccn4ccn3c2)cc1`: 1.32 ± 0.39.
For the molecule `CC1(C)CCC2(C(=O)O)CCC3(C)C(=CCC4C5(C)CCC(O)C(C)(C)C5CCC43C)C2C1` (stereo not given), the IRF reporter stood at 1.24 ± 0.18.
On the same count and under the same terms, next, `COc1ccc(C(O)CN2CCN(c3cccc(C)c3C)CC2)cc1OC` (stereo not given): 1.04 ± 0.12.
Consider `N#CC[C@H](C1CCCC1)n1cc(-c2ncnc3[nH]ccc23)cn1`, for which the IRF reporter worked out at 0.764 ± 0.074.
The same measure, in the same setting: next, `CN(C)C(CNC(=O)NCc1ccc(Cl)cc1)c1ccc2c(c1)CCO2` (stereo not given): 1.4 ± 0.14.
Take `Oc1ccc(C=NCc2ccccc2)cc1`: the IRF reporter came out at 1.06 ± 0.19.
For the molecule `COc1ccc(NC(=O)CCn2nc(C)nc2C)cc1`, the IRF reporter was found to be 1.01 ± 0.12.
Same read-out and setting: next, `Nc1ncnc2c1ncn2[C@@H]1O[C@H](CO)[C@@H](O)[C@H]1O`: 0.852 ± 0.11; `CC1(C)CC(=O)c2c(nc3ccc(Br)cc3c2N)C1.Cl`: 1.11 ± 0.11.
On to `Cc1ccc(C(=O)NC(Oc2ccc3ccccc3c2)C(Br)(Br)Br)cc1` (stereo not given), for which the IRF reporter was found to be 1.27 ± 0.14.
`Cc1cc(CCNC(=O)c2cc3ccccc3s2)nn1C`: the IRF reporter worked out at 0.993 ± 0.16.
Take `Cc1c(C(=O)Nc2ccc(N3C[C@@H](C)O[C@@H](C)C3)nc2)cccc1-c1ccc(OC(F)(F)F)cc1`: the IRF reporter came to 1.37 ± 0.1.
On the same count and under the same terms, next, `COCCCN1C(=O)C(=Cc2ccc(-c3ccc(Cl)cc3Cl)o2)SC1=S`: 0.998 ± 0.25.
Take `CC(C)CN(CC(O)C(Cc1ccccc1)NC(=O)OC1COC2OCCC12)S(=O)(=O)c1ccc(N)cc1` (stereo not given) [Prestw-1802]: the IRF reporter is 0.953 ± 0.14.
Consider `CCn1c2ccccc2c2cc(CNCCc3ccccc3)ccc21`, for which the IRF reporter came out at 2.43 ± 0.32.
Regarding `O=C(OC1Cc2c(O)cc(O)cc2OC1c1cc(O)c(O)c(O)c1)c1cc(O)c(O)c(O)c1` (stereo not given), the IRF reporter came to 1.06 ± 0.1.
Still for that read-out and setting: in the case of `CCc1sc2sncc2c1Br` it was 0.549 ± 0.076; in that of `COc1cccc(N2CCN(C3CCN(CC4CCOCC4)CC3)CC2)c1`, 1.42 ± 0.49.
Consider `CN1CCN(CCCN2c3ccccc3Sc3ccc(Cl)cc32)CC1.O=C(O)/C=C\C(=O)O.O=C(O)/C=C\C(=O)O`, for which the IRF reporter is 0.435 ± 0.13.
In the case of `Cc1ccc(OCC(=O)N2CCN(c3ccc(-n4cncn4)nn3)CC2)c(C(C)(C)C)c1`, the IRF reporter came out at 0.87 ± 0.15.
`Cc1ccc(S(=O)(=O)n2c(C)nc3ccccc32)cc1`: the IRF reporter is 1.27 ± 0.13.
Take `CCCCNCCCCOc1ccc(C)cc1C(C)(C)C`: the IRF reporter came out at 2.6 ± 0.65.
For the molecule `CCN(CC)CCOC(=O)c1ccc(N)cc1Cl.Cl`, the IRF reporter came to 0.897 ± 0.077.
For the molecule `CC(=O)C(C(=O)Nc1ccc(F)cc1)C(c1ccc(Cl)cc1Cl)C(C#N)C#N` (stereo not given), the IRF reporter turned out to be 1.02 ± 0.26.
For the molecule `O=C(CCc1ccc(O)cc1)c1c(O)cc(O)cc1O`, the IRF reporter turned out to be 1.23 ± 0.15.
In the case of `Nc1nc(Cl)nc2c1ncn2[C@@H]1O[C@H](CO)[C@@H](O)[C@@H]1F`, the IRF reporter is 0.918 ± 0.15.
As to `CCC(C)(C)C(=O)OC1CC(C)C=C2C=CC(C)C(CCC3CC(O)CC(=O)O3)C21` (stereo not given), the IRF reporter was 0.524 ± 0.11.
The same measure, in the same setting: in the case of `O=C(CC1CCCCN1S(=O)(=O)c1ccccc1)NCCC1=CCCCC1` (stereo not given) it was 1.38 ± 0.11; in that of `C#Cc1cccc(Nc2ncnc3cc(OC)c(OCCCCCCC(=O)NO)cc23)c1`, 0.581 ± 0.068.
With `C=C1C(=O)O[C@@H]2[C@H]3O[C@]3(C)CC/C=C(\C)CC[C@@H]12` [Prestw-550], the IRF reporter was determined as 0.0367 ± 0.005.
